Reference: the supplement of paper PMC10849652
Of roughly 7,900 targets only a part is listed; those with a hit were picked by preference. About 0.6% of all pairs of compound and target were hits.

Experiments:
Experiment in all cases: log2 fold change, soluble protein after heating vs DMSO (PISA); higher = thermal stabilisation; K562 cells, 10 uM, 30 min; active = over 0.2 and 3.5 SD of the protein, either way, in both replicates (recomputed)
saracatinib = compound: CN1CCN(CCOc2cc(OC3CCOCC3)c3c(Nc4c(Cl)ccc5c4OCO5)ncnc3c2)CC1 [saracatinib]
Procedure, shortened: (§1)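 Soluble protein was defined as the supernatant after 21,000xg for 90 min. It came from K562 cells at 2×10^6 cells/mL given 10 μM compound for 30 min, heated in aliquots for 3 min across 48°C-58°C, pooled, and extracted in PBS with 0.5% NP-40 at 4°C, and was quantified by TMTpro 16plex LC-MS/MS with equalised channel sums. Thermal stability against control samples, from duplicates, is reported as log2 fold change.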

sotrastaurin = compound: CN1CCN(c2nc(C3=C(c4c[nH]c5ccccc45)C(=O)NC3=O)c3ccccc3n2)CC1 [sotrastaurin]
Procedure, shortened: as §1

alvocidib = compound: CN1CC[C@H](c2c(O)cc(O)c3c(=O)cc(-c4ccccc4Cl)oc23)[C@H](O)C1 [alvocidib]
Procedure, shortened: as §1

Tubastatin A = compound: CN1CCc2c(c3ccccc3n2Cc2ccc(C(=O)NO)cc2)C1 [Tubastatin A]
Procedure, shortened: as §1

[1] = compound: CNC(=O)C1=CC=CC=C1NC2=NC(=NC=C2Cl)NC3=C(C=C(C=C3)N4CCOCC4)OC
Procedure, shortened: as §1

defactinib = compound: CNC(=O)c1ccc(Nc2ncc(C(F)(F)F)c(NCc3nccnc3N(C)S(C)(=O)=O)n2)cc1 [defactinib]
Procedure, shortened: as §1

rucaparib = compound: CNCc1ccc(-c2[nH]c3cc(F)cc4c3c2CCNC4=O)cc1 [rucaparib]
Procedure, shortened: as §1

[2] = compound: CNc1nc(-c2ccc3c(N)n[nH]c3c2)cc(N2C[C@@H](C(=O)NC3CCCCC3)CC[C@H]2C)n1
Procedure, shortened: as §1

encorafenib = compound: COC(=O)N[C@@H](C)CNc1nccc(-c2cn(C(C)C)nc2-c2cc(Cl)cc(NS(C)(=O)=O)c2F)n1 [encorafenib]
Procedure, shortened: as §1

[3] = compound: COC(=O)[C@H](CCSC)NC(=O)C1=C(C=C(C=C1)NC[C@H](CS)N)C2=CC=CC=C2
Procedure, shortened: as §1

Measured: log2 fold change

CALCOCO2 isoform 4 (UniProt Q13137)
inactive: saracatinib -0.03 | sotrastaurin -0.127 | alvocidib 0.033 | Tubastatin A 0.037 | [1] 0.012 | defactinib 0.017 | rucaparib -0.044 | [2] -0.034 | encorafenib 0.076 | [3] 0.021

CHEK1 (UniProt O14757)
active: sotrastaurin -0.271 | [1] -0.32
inactive: saracatinib 0 | alvocidib -0.041 | Tubastatin A 0.09 | defactinib -0.031 | rucaparib -0.071 | [2] 0.003 | encorafenib 0.043 | [3] 0

CEMIP2 (UniProt Q9UHN6)
inactive: saracatinib -0.104 | alvocidib -0.055 | Tubastatin A -0.005 | [1] 0.032 | defactinib 0.017 | rucaparib 0.046 | [2] -0.026 | encorafenib -0.1 | [3] 0.029

COG2 (UniProt Q14746)
inactive: saracatinib 0.001 | sotrastaurin -0.32 | alvocidib 0.137 | Tubastatin A -0.08 | [1] -0.135 | rucaparib -0.272 | [2] -0.085 | encorafenib 0.007

CLN5 (UniProt O75503)
inactive: saracatinib -0.283 | sotrastaurin -0.008 | alvocidib 0.01 | Tubastatin A 0.079 | [1] 0.032 | [2] -0.715

CDK4 (UniProt P11802)
Chain of UniProt P11802 (P11802 whole entry, looked up): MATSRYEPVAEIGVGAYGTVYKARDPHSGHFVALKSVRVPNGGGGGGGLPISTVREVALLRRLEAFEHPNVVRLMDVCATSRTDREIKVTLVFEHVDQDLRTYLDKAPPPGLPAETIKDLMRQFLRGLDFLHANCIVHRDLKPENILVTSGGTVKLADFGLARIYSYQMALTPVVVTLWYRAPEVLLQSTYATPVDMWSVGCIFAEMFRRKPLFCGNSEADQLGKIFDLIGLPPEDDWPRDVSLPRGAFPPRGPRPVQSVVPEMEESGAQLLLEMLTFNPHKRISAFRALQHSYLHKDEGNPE
inactive: saracatinib -0.03 | sotrastaurin -0.028 | alvocidib 0.098 | [1] 0.07 | defactinib -0.039 | rucaparib 0.051 | [2] -0.057 | encorafenib -0.008 | [3] -0.07

C22orf39 (UniProt Q6P5X5)
inactive: saracatinib 0.076 | sotrastaurin -0.028 | alvocidib 0.013 | Tubastatin A -0.013 | [1] 0.129 | [2] 0.056

CHPT1 (UniProt Q8WUD6)
inactive: saracatinib -0.066 | sotrastaurin -0.016 | alvocidib -0.118 | Tubastatin A -0.08 | rucaparib -0.069 | [2] 0.034 | encorafenib 0.103

C9orf72 (UniProt Q96LT7)
Chain of UniProt Q96LT7 (Q96LT7 whole entry, looked up): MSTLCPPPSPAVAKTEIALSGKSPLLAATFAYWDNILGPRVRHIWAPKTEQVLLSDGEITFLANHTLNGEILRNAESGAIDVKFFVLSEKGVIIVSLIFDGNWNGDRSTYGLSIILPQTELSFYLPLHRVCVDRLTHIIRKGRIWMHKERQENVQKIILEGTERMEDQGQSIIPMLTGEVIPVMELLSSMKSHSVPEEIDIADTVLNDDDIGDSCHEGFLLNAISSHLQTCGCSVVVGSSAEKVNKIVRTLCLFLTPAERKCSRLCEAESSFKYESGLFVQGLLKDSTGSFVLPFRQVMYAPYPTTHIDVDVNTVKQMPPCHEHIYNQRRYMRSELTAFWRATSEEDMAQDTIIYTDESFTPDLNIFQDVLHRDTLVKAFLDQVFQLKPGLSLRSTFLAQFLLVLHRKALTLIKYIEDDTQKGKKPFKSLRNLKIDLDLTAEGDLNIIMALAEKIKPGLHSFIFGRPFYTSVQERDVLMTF
inactive: saracatinib 0.071 | sotrastaurin 0.129 | alvocidib -0.04 | Tubastatin A -0.126 | [1] -0.071 | defactinib -0.056 | [2] -0.021 | [3] 0

CASP9 (UniProt P55211)
Chain of UniProt P55211 (P55211 whole entry, looked up): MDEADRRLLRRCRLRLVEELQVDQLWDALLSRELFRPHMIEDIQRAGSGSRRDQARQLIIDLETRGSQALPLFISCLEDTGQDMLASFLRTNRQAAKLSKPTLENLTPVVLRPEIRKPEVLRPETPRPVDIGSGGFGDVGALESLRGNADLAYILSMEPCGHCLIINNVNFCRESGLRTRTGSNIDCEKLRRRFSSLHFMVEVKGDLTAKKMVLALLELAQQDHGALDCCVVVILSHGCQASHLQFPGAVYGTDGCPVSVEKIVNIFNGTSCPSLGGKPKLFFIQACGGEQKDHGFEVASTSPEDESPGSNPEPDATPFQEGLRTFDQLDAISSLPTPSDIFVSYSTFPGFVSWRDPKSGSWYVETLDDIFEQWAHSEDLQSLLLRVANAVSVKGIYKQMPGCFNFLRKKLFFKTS
inactive: saracatinib -0.206 | sotrastaurin -0.25 | alvocidib -0.136 | Tubastatin A 0.098 | defactinib -0.165 | rucaparib 0.161 | [2] -0.051 | encorafenib 0.012 | [3] -0.035

CEP128 (UniProt Q6ZU80)
inactive: saracatinib -0.092 | sotrastaurin -0.022 | alvocidib 0.033 | Tubastatin A 0.024 | defactinib 0.027 | rucaparib -0.306 | [2] -0.22 | encorafenib 0.061 | [3] 0.044

CCNC (UniProt P24863)
Chain of UniProt P24863 (P24863 whole entry, looked up): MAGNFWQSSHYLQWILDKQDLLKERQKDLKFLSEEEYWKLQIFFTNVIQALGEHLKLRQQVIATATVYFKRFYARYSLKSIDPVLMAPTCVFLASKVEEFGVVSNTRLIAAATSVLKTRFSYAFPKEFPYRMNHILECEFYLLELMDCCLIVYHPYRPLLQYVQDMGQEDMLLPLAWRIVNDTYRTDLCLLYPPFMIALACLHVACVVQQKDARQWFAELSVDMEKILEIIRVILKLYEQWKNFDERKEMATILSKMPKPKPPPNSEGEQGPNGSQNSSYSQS
active: alvocidib 0.6
inactive: saracatinib 0.057 | sotrastaurin -0.057 | [1] 0.008 | defactinib -0.047 | [2] -0.028 | [3] 0.001

CAV2 (UniProt P51636)
Chain of UniProt P51636 (P51636 whole entry, looked up): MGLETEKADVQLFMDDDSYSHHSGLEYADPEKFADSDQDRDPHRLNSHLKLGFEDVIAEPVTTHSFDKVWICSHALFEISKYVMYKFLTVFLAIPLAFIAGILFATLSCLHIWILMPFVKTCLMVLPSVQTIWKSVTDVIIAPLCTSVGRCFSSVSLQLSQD
inactive: saracatinib -0.006 | sotrastaurin 0.045 | Tubastatin A 0.159 | [1] -0.019 | [2] 0.013

CLUH (UniProt O75153)
inactive: saracatinib -0.032 | sotrastaurin -0.141 | alvocidib -0.006 | Tubastatin A 0.033 | [1] -0.049 | defactinib -0.04 | rucaparib 0.239 | [2] 0.133 | encorafenib -0.044 | [3] -0.046

CCAR2 isoform 2 (UniProt Q8N163)
inactive: saracatinib -0.102 | sotrastaurin -0.231 | alvocidib -0.254 | Tubastatin A 0.122 | [1] -0.083 | rucaparib -0.106 | [2] 0.031 | encorafenib -0.011 | [3] 0
active: defactinib -0.42

CHCHD2 (UniProt Q9Y6H1)
inactive: saracatinib 0 | sotrastaurin -0.031 | alvocidib 0.027 | Tubastatin A -0.058 | [1] 0.087 | defactinib -0.002 | rucaparib -0.065 | [2] -0.049 | encorafenib -0.01 | [3] 0.061

COX17 (UniProt Q14061)
Chain of UniProt Q14061 (Q14061 whole entry, looked up): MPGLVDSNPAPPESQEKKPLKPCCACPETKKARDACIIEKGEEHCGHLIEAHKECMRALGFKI
inactive: saracatinib -0.092 | sotrastaurin -0.023 | alvocidib -0.101 | Tubastatin A -0.113 | [1] -0.008 | defactinib -0.072 | [2] 0.023 | [3] 0.147

CD84 (UniProt Q9UIB8)
inactive: saracatinib -0.012 | sotrastaurin -0.144 | alvocidib -0.111 | Tubastatin A -0.039 | [1] -0.119
active: [2] 0.56

CHAF1A (UniProt Q13111)
inactive: saracatinib 0.008 | sotrastaurin 0.004 | alvocidib 0.041 | [1] 0.133 | rucaparib 0.198 | [2] -0.125 | encorafenib 0.094

CCNT2 (UniProt O60583)
inactive: saracatinib -0.016 | sotrastaurin -0.372 | Tubastatin A 0.157 | rucaparib -0.112 | [2] 0.04 | encorafenib 0.119

CENPE (UniProt Q02224)
inactive: saracatinib 0.318 | sotrastaurin -0.19 | alvocidib -0.385 | Tubastatin A 0.091 | [1] -0.277 | defactinib -0.056 | [2] 0.399 | [3] 0.198

CERT isoform 3 (UniProt Q9Y5P4)
inactive: saracatinib 0.033 | sotrastaurin 0.014 | alvocidib 0.002 | Tubastatin A -0.105 | [1] 0.131 | defactinib -0.097 | rucaparib -0.009 | [2] 0.116 | encorafenib -0.015 | [3] 0.047

CDK16 isoform 2 (UniProt Q00536)
inactive: saracatinib -0.014 | sotrastaurin 0.246 | Tubastatin A 0.014 | [1] 0.027 | defactinib 0.236 | rucaparib 0.278 | [2] -0.102 | encorafenib 0.016 | [3] -0.146

CASP10 isoform 4 (UniProt Q92851)
inactive: saracatinib 0.034 | sotrastaurin -0.138 | alvocidib -0.116 | Tubastatin A 0.127 | defactinib 0.028 | rucaparib 0.111 | [2] 0.04 | encorafenib 0.164 | [3] -0.039

CAB39L (UniProt Q9H9S4)
Chain of UniProt Q9H9S4 (Q9H9S4 whole entry, looked up): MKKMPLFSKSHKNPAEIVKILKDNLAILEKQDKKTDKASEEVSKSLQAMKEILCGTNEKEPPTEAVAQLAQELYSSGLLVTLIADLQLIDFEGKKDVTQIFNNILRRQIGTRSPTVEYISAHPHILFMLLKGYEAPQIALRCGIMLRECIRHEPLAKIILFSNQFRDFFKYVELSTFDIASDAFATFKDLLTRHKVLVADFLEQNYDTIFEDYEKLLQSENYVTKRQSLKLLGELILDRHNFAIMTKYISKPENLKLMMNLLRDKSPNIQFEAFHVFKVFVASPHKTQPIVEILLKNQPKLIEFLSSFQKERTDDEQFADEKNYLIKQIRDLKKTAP
inactive: saracatinib 0.043 | sotrastaurin -0.213 | Tubastatin A 0.056 | [1] 0.049 | defactinib -0.09 | rucaparib 0.003 | [2] 0.015 | encorafenib -0.144 | [3] 0.043

COX7C (UniProt P15954)
inactive: saracatinib 0.026 | sotrastaurin 0.028 | Tubastatin A 0.03 | [1] 0.007 | defactinib 0.031 | rucaparib 0.011 | [2] -0.054 | encorafenib -0.06 | [3] 0.047

CDKN1B (UniProt P46527)
inactive: saracatinib 0.29 | sotrastaurin 0.129 | alvocidib 0.256 | [1] -0.247 | defactinib 0.163 | [2] -0.298 | [3] 0.028

C5orf30 (UniProt Q96GV9)
inactive: Tubastatin A 0.502

CRTC3 (UniProt Q6UUV7)
Chain of UniProt Q6UUV7 (Q6UUV7 whole entry, looked up): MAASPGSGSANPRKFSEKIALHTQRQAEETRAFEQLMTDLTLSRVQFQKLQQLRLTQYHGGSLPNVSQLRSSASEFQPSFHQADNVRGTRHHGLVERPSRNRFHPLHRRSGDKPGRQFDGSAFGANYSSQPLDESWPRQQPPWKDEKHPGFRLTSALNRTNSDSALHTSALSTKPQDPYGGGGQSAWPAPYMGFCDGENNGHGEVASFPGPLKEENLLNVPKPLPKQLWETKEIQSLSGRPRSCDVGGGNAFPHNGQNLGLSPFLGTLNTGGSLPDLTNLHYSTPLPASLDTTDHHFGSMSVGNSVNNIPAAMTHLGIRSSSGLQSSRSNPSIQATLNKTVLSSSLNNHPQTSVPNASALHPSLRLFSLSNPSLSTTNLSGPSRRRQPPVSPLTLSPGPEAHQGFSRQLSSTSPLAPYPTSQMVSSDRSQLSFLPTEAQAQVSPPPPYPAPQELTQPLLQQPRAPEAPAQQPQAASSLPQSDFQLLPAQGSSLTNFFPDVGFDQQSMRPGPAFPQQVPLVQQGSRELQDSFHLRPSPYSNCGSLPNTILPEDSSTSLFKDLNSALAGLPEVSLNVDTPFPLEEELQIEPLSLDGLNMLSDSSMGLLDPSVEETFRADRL
inactive: sotrastaurin 0.044 | alvocidib -0.051 | Tubastatin A -0.109 | defactinib 0.025 | [3] -0.06

COMMD1 (UniProt Q8N668)
inactive: sotrastaurin -0.038 | Tubastatin A -0.213 | [1] 0.119 | defactinib -0.151 | rucaparib 0.15 | encorafenib -0.028 | [3] 0.092

CREB3L2 (UniProt Q70SY1)
inactive: alvocidib -0.242 | Tubastatin A 0.282 | [1] -0.19 | defactinib -0.039 | [3] -0.172

C1D (UniProt Q13901)
inactive: sotrastaurin 0.005 | Tubastatin A 0.079 | [1] 0.001 | defactinib 0.042 | rucaparib -0.005 | encorafenib 0.009 | [3] 0.091

CNRIP1 (UniProt Q96F85)
inactive: [1] 0.053

CS (UniProt F8VU34)
inactive: rucaparib 0.268 | encorafenib 0.158

CHST11 (UniProt Q9NPF2)
Chain of UniProt Q9NPF2 (Q9NPF2 whole entry, looked up): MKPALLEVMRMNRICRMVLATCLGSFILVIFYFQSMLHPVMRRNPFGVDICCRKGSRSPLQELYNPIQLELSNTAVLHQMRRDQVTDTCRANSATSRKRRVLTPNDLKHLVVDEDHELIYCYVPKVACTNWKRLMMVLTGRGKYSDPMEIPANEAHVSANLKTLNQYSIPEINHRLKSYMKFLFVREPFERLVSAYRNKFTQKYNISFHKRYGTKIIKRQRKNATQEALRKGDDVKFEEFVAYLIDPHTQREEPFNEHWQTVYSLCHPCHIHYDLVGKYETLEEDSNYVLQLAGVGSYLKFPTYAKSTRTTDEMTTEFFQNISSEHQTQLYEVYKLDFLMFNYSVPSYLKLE
inactive: sotrastaurin -0.02 | alvocidib -0.049 | Tubastatin A 0.08 | [1] 0.079 | defactinib -0.003 | rucaparib 0.083 | encorafenib 0.177 | [3] -0.048

CLPTM1L (UniProt G5E9Z2)
inactive: sotrastaurin -0.288 | alvocidib 0.051 | Tubastatin A -0.109 | defactinib 0.002 | [3] -0.029

CASK (UniProt O14936)
inactive: saracatinib -0.068 | [1] -0.064 | [2] -0.009

CCDC82 (UniProt Q8N4S0)
Chain of UniProt Q8N4S0 (Q8N4S0 whole entry, looked up): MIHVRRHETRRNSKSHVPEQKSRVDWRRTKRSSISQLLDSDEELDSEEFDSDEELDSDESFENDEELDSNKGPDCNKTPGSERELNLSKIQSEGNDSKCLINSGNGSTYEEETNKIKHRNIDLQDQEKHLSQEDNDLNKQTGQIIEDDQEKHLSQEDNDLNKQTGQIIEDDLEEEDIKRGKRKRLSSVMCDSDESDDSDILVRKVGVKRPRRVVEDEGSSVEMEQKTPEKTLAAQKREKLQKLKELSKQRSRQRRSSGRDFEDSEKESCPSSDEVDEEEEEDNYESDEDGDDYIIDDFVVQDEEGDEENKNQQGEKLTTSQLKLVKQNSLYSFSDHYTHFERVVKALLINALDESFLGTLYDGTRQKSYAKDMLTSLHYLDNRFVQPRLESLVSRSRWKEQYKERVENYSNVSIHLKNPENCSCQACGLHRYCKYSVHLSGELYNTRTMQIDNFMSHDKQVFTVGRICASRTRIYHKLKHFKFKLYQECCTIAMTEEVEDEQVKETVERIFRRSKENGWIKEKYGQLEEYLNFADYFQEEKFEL
inactive: saracatinib 0 | alvocidib -0.065 | Tubastatin A 0.102 | [1] 0.03 | defactinib -0.09 | rucaparib -0.069 | [2] -0.139 | encorafenib 0.021 | [3] -0.037

CEBPZOS (UniProt A8MTT3)
Chain of UniProt A8MTT3 (A8MTT3 whole entry, looked up): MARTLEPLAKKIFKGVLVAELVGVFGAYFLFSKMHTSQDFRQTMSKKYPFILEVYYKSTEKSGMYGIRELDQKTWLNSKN
inactive: saracatinib 0.079 | Tubastatin A -0.06 | [1] 0.039 | defactinib -0.012 | rucaparib 0.159 | [2] -0.032 | encorafenib -0.038 | [3] -0.02

CFAP58 (UniProt Q5T655)
inactive: encorafenib 0.265
active: rucaparib -1.21

CLASP2 (UniProt O75122)
Chain of UniProt O75122 (O75122 whole entry, looked up): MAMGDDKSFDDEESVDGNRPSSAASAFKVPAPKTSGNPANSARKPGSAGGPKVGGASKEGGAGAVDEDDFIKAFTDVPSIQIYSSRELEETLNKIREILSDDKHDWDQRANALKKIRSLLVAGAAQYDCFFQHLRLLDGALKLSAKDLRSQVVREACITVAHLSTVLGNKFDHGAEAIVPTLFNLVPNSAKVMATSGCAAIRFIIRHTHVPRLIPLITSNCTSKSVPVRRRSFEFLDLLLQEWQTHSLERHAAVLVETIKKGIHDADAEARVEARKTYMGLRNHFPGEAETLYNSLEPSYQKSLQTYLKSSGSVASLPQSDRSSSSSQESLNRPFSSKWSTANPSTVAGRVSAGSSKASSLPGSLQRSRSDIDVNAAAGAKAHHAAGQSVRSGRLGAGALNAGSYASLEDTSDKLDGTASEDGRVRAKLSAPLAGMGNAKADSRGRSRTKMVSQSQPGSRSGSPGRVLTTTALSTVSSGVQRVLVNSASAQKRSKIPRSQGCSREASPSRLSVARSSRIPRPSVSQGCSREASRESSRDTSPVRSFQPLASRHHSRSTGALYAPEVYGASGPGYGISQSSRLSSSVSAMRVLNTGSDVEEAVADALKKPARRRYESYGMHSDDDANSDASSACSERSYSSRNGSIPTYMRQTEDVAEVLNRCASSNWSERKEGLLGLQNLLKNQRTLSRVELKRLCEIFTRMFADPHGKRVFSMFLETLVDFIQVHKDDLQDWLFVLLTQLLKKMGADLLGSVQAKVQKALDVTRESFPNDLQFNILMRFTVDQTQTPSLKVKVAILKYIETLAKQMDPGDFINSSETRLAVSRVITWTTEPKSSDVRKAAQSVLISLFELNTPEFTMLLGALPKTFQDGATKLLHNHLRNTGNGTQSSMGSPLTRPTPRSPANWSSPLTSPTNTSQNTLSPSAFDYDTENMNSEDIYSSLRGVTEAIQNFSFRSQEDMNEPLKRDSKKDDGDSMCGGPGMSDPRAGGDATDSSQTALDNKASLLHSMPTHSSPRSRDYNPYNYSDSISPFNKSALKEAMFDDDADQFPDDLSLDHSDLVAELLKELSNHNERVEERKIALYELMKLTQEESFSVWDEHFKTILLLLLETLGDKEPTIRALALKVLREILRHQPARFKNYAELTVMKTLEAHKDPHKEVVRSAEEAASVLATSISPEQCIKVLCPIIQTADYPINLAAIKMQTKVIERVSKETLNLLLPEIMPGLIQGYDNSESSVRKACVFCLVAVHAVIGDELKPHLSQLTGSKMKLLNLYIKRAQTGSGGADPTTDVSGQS
inactive: alvocidib -0.069 | [1] 0 | rucaparib 0 | encorafenib 0.098
